Broadly, the inhibition is the relative decrease from the control value, in per cent.

Out of some 5,600 compounds screened, about 390 (7%) showed an effect of 50% or more. The sample holds strong results, similar compounds and a random draw of the others, so the mix is not that of the screen.

This assay has as its target T1, Protein deacetylase HDAC6 (Homo sapiens) (UniProt Q9UBN7).
T1 sequence (whole entry): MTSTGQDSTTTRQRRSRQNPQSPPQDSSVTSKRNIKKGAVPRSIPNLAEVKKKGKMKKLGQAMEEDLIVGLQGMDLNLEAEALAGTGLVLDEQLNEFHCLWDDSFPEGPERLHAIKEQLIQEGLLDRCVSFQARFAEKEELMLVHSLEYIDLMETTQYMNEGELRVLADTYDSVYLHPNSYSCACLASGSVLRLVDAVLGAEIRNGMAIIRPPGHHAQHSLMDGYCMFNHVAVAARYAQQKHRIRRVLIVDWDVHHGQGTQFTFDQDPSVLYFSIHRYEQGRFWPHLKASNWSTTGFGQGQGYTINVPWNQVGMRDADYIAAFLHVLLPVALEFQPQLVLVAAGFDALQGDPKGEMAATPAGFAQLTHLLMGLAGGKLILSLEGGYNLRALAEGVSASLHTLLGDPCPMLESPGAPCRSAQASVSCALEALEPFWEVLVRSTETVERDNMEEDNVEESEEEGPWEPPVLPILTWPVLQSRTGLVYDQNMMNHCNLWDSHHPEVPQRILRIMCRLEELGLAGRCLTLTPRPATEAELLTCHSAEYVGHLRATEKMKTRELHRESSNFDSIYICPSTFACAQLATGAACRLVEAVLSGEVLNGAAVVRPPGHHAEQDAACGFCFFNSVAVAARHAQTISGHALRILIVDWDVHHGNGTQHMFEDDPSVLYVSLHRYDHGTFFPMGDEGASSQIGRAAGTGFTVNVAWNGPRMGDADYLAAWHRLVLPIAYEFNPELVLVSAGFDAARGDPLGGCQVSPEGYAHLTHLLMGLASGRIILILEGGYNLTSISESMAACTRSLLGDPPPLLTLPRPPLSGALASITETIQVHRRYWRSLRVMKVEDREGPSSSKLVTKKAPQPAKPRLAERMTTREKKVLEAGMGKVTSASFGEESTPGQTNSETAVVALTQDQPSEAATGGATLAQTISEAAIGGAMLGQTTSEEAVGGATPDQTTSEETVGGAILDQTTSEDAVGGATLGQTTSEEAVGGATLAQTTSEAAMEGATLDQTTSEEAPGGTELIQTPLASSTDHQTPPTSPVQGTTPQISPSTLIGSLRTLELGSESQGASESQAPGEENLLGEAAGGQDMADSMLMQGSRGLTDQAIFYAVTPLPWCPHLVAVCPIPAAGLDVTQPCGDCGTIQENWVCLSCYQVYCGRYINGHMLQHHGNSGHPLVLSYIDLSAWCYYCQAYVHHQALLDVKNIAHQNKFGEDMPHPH
Conditions: at 10 µM.
For the molecule `CN(CC[C@@H](Oc1ccc(-c2ccccc2)cc1)c1ccc(F)cc1)CC(=O)O`, the inhibition was -3.28%. In the case of `COc1cc(C(=O)NCc2ccc(OCCN(C)C)cc2)cc(OC)c1OC`, the inhibition amounted to 6.33%. With `Nc1nncs1` the figure was 6.15%. As for `Oc1ccc(OCc2ccccc2)cc1`, the inhibition came out at 98.1%. With `CCc1cncnc1N1CCN(Cc2nc3cc(C(F)(F)F)ccc3[nH]2)CC1` the figure was 2.81%; with `Nc1ccc(O)c(C(=O)O)c1`, 0.62%. Then `CCCC(=O)OCOC(=O)C1=C(C)NC(C)=C(C(=O)OC)C1c1cccc(Cl)c1Cl` (configuration not stated), with 44.1%; and `O=c1[nH]c(=O)n([C@H]2C[C@H](O)[C@@H](CO)O2)cc1F`, with 12.7%; and `Cc1[nH]c(/C=C2\C(=O)Nc3ccc(F)cc32)c(C)c1C(=O)NC[C@H](O)CN1CCOCC1`, with 34%. For the molecule `COc1ccc(S(=O)(=O)Nc2cccnc2Nc2ccc(O)cc2)cc1`, the inhibition was found to be 34.3%. Then `CCCn1c(=O)c2[nH]cnc2n(-c2ccc(Cl)cc2)c1=O`, with 20.4%; and `COc1c2occc2c(OC)c2c(=O)cc(C)oc12`, with -5.99%; and `COc1cc(C)c2c(Oc3cccc(C(F)(F)F)c3)c(OC)cc(NC(C)CCCN)c2n1` (configuration not stated), with 19.9%. Then `COc1cc(OC)c2c(=O)[nH]c(-c3cc(C)c(OCCO)c(C)c3)nc2c1`, with 80.1%; and `N#Cc1cc(CN2CCC(Nc3ncnc4sc(Cl)cc34)CC2)ccc1F`, with 6.29%. As to `COC(=O)Nc1ccc(-c2nc(N3CCOCC3)c3cnn(C4CCN(C(=O)OC)CC4)c3n2)cc1`, the inhibition was 21.1%.

As for `O=C(O)CCC(=O)c1ccc(-c2ccccc2)cc1`, the inhibition was determined as 58.7%. With `Cc1ncc(C[n+]2csc(CCO)c2C)c(N)n1` the figure was 53%; with `CC(N)(C(=O)O)c1ccc(-c2nnn[nH]2)cc1` (configuration not stated), -2%. As for `C=C1/C(=C\C=C2/CCC[C@]3(C)[C@@H]([C@H](C)CCCC(C)C)CC[C@@H]23)C[C@@H](O)C[C@@H]1O`, the inhibition amounted to -2.44%.

Regarding `Cn1ccnc1S`, the inhibition was -0.6%. With `Oc1cccc(-c2c3nc(c(-c4cccc(O)c4)c4ccc([nH]4)c(-c4cccc(O)c4)c4nc(c(-c5cccc(O)c5)c5ccc2[nH]5)CC4)C=C3)c1`, the inhibition was determined as 36.9%.

On to `CCC(c1ccccc1)c1c(O)c2ccccc2oc1=O` (configuration not stated), for which the inhibition is 16.2%. Then `CCCCNNC(=O)c1ccc(Br)cc1`, with 35.4%; and `COc1ccc2[nH]c([S+]([O-])Cc3ncc(C)c(OC)c3C)nc2c1` (configuration not stated), with 16.1%; and `CCC(=O)NC1Cc2ccccc2C(c2ccccc2)C1` (configuration not stated), with 0.79%. With `Nc1ccn([C@@H]2C(F)=C(CO)[C@@H](O)[C@H]2O)c(=O)n1` the figure was 8.8%; with `CCCCOc1cc(C(=O)OCCN(CC)CC)ccc1N`, 16.8%.

As for `O=C(O)c1cc(O)c2c(c1)[C@@H]([C@H]1c3cc(C(=O)O)cc(O)c3C(=O)c3c(O[C@H]4O[C@H](CO)[C@@H](O)[C@H](O)[C@H]4O)cccc31)c1cccc(O[C@H]3O[C@H](CO)[C@@H](O)[C@H](O)[C@H]3O)c1C2=O`, the inhibition was found to be 17.7%. Then `CC(=O)NC[C@H]1CN(c2ccc(N3CCSCC3)c(F)c2)C(=O)O1`, with 9.47%. As to `CSC[C@H](N)C(=O)O`, the inhibition was 15.3%. `CC[C@H]1OC(=O)[C@@](C)(F)C(=O)[C@H](C)[C@@H](O[C@@H]2O[C@H](C)C[C@H](N(C)C)[C@H]2O)[C@](C)(OC)C[C@@H](C)C(=O)[C@H](C)[C@H]2N(CCCCn3cc(-c4cccc(N)c4)nn3)C(=O)O[C@]12C`: the inhibition was 17.2%. As for `Cc1cc2nc3ccc(N(C)C)cc3[s+]c2cc1N`, the inhibition came out at 60.9%. Then `CCC(=O)c1ccc(O)cc1`, with 7.92%; and `Cc1cc(-c2nncc3c(C(C)(C)C)c(OCc4ncnn4C)nn23)no1`, with -0.39%; and `COc1cc(/C=C/c2ccc(O)cc2)cc(OC)c1`, with 99%. Consider `CN(C)CCOC(=O)COc1ccc(Cl)cc1`, for which the inhibition was determined as 1.19%. With `CC1(C)CN2C(CS/C(=N\C3CCCCC3)NC3CCCCC3)=CSC2=N1` the figure was 12.2%; with `C/C=C1\C(=O)C[C@H]2[C@@H]3CCC4=CC(=O)CC[C@]4(C)[C@H]3CC[C@]12C`, -4.59%; with `C[C@@H]1C(=O)O[C@H]2[C@H](O)C34C5C[C@@H](C(C)(C)C)[C@]36[C@@H](OC(=O)[C@@H]6O)O[C@@]4(C(=O)O5)[C@@]12O` (some centres not stated), 21%. Then `C#C[C@]1(OC(C)=O)CC[C@H]2[C@@H]3CCC4=C/C(=N/O)CC[C@@H]4[C@H]3CC[C@@]21CC`, with 102%; and `COc1cc(C(=S)N2CCOCC2)cc(OC)c1OC`, with 14.8%.

In the case of `Cc1c(-c2ccc(O)cc2)n(Cc2ccc(OCCN3CCCCCC3)cc2)c2ccc(O)cc12`, the inhibition was found to be 86.2%.

`O=c1cc(-c2ccccc2)oc2cc(O)cc(O)c12`: the inhibition was found to be 101%. Then `C[C@@H](O)[C@H]1C(=O)N2C(C(=O)O)=C(S[C@@H]3CN[C@H](C(=O)Nc4cccc(C(=O)O)c4)C3)[C@H](C)[C@H]12`, with 29.2%; and `CC(=O)OCC(=O)[C@@]1(O)CC[C@H]2[C@@H]3CCC4=CC(=O)C=C[C@]4(C)[C@@]3(F)[C@@H](O)C[C@@]21C`, with 39.3%. In the case of `O=C1c2cccc(O)c2C(=O)c2c(O)cccc21`, the inhibition was 55.5%. `CN(C)CCn1cc(S(=O)(=O)c2cccc(F)c2)c2cccnc21`: the inhibition was 14.3%. With `COc1ccc(Cc2nc(O)c3c(C)nc([C@@H](CCCc4ccccc4)[C@@H](C)O)n3n2)cc1OC` the figure was -9.71%. Then `COC(=O)Nc1nc2cc(C(=O)c3ccc(F)cc3)ccc2[nH]1`, with 1.02%. With `C[C@@H](CN1CCC(n2c(=O)[nH]c3cc(Cl)ccc32)CC1)NC(=O)c1ccc2ccccc2c1` the figure was 8.37%; with `Nc1ncnc2nc(-c3ccc(N4CCOCC4)nc3)cc(-c3cccc(Br)c3)c12`, 19.8%.

The record behind these values is ChEMBL document CHEMBL4808148, “HDAC6 screening dataset using tau-based substrate in an enzymatic assay yields selective inhibitors and activators” (2021).
